Results as given in PubChem BioAssay (NCI).
Compounds without any hit were thinned out: in the full panel of roughly 83,000, 20% have a hit.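 Note: values are percent growth. 100 is the growth of untreated cells, values between 100 and 0 indicate rising inhibition; between -100 and 0 indicates cell death.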 Unmarked numbers belong to inactive results. Active and inactive are the calls of the source. Rule for the calls: active = growth percent below 10; inactive = the rest.

tested on: RPMI-8226 leukemia; assay: NCI-60 one-dose screen, 48 h (100 = growth as untreated, 0 = no growth, -100 = all killed); details: 10 µM unless noted

Point of comparison: O=C(NCCN1CCOCC1)OCc1ccc2c(Cl)cc(Cl)c(O)c2n1, growth 56.2%. Against it:
- Nc1ncccc1O — higher, 87%
- CC1(C)CC[C@]2(CO)CC[C@]3(C)[C@](O)([C@H](O)C[C@@H]4[C@@]5(C)CCCNC(C)(C)[C@@H]5CC[C@]43C)[C@@H]2C1 — higher, 74.4%
- CN(C)CCC(=O)C1CC1 — higher, 101%
- CSc1ccc2c3c(n(CCCn4ccnc4)c(=O)c2c1)-c1ccccc1C3=O — lower, 28.9%
- O=c1oc2ccccc2cc1-c1nn(-c2ccccc2)cc1-c1nn[nH]n1 — higher, 100%
- COc1ccc(-c2cc(C(=O)N3N=C(c4ccc(N)cc4)CC3c3ccc(Cl)cc3)c3ccccc3n2)cc1 (stereo not given) — lower, 16.2%
- COc1cc(/C=C/c2cn[nH]c2-c2ccc(C)cc2)cc(OC)c1OC — lower, 25.8%
- COc1ccc(Nc2ncc(I)c(NCCCNC(=O)C3CCC3)n2)cc1 — lower, 11.4%
- CN1CCOCCN(C)Cc2ccc3ccc(cc3c2)CN(C)CCOCCN(C)Cc2ccc3ccc(cc3c2)C1 — lower, 36.7%
- S=c1ccnc[nH]1 — higher, 110%
- c1ccc2cc(Cn3cc(CSc4nc5ccccc5s4)nn3)ccc2c1 — higher, 95.7%
- O=C(O)c1cn(C2CC2)c2cc(N3CCN(C(=O)N4CCOCC4)CC3)c(F)cc2c1=O — higher, 108%

CCCc1cc(=O)oc2c(C(=O)CC(C)C)c(O)c(CC=C(C)C)c(O)c12 was tested, and the growth was -12.6% (active).
O=C(/C=C/c1ccccc1)c1ccc(-n2cc(CN3CCN(c4cc5c(cc4F)c(=O)c(C(=O)O)cn5C4CC4)CC3)nn2)cc1 was tested, and the growth was -0.509% (active).
